Sampled rows, rich in hits. Any-hit rate of the full collection: about 3.9%.
HSF-1 act = increases HSF-1 driven luciferase reporter signal; actives 1.7% (n = 300,000); AID 504408; NIH3T3-HGL HSF-1 luciferase reporter, MG132, 8 h; 100% = twice DMSO control signal; activation, % at 9 µM;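 active = mean replicate activation of at least 50% with a set share of replicates each reaching 50%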
HSF1 inhib = HSF1 inhibition; actives 0.77% (n = 300,000); activity change, negative = inhibition, % at 7.5 µM (by protocol); NIH3T3-HGL HSE-luciferase, MG132-induced, luminescence 8 h; stronger effect = lower value;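 active = more than half of replicate wells show activity change below -50%, luminescence cut by over half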;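 also: luciferase reports HSF-1 transcriptional activity via heat shock element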
MITF act = MITF TRPM1 promoter activation in melanoma cells | SK-MEL-5 TRPM1-promoter luciferase, 24 h; % of positive control, neutral wells = 0 | activation, % at 12.5 µM | actives 0.75% (n = 300,000) | AID 588334;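 active = mean activation of at least 80% with every replicate also reaching 80%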
Wnt bcat act = activators of Wnt/beta-catenin signaling; Wnt/beta-catenin reporter cell assay, activator, plate reader; activation, % at 9.35 µM; AID 743398; actives 1.2% (n = 300,000); in the data active = activation above about 30%, passing the limit was not always enough
esBAF inh = inhibitors of esBAF chromatin remodeling in mouse ES cells; Bmi1-luciferase knock-in reporter, 24 h; 100% = twice the neutral-well signal; reporter increase, % at 12.5 µM; actives 2% (n = 350,000); in the data active = activation above about 40%;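 also: a rise in the Bmi1 reporter signal indicates esBAF inhibition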
Each line names hits and unclear results; the compound was inactive in the other large screens.

O=C(CCN1CCc2ccccc2C(c2ccccc2)C1)c1ccc2c(c1)OCCO2 (stereo unspecified)	HSF-1 act 87 (no result: Wnt bcat act, esBAF inh)
CCOC(=O)c1ccc(NC(=O)CC2COc3ccccc3O2)cc1 (stereo unspecified)	HSF1 inhib -81 (no result: MITF act)
O=Cc1cn(-c2ccccc2)nc1-c1ccccc1	none
CN(CC1CCCN(CCc2ccccc2F)C1)C(=O)c1ccoc1 (stereo unspecified)	none
COc1cc(C=NN=c2sc3ccccc3n2C)ccc1OCCO	Wnt bcat act 34 (no result: HSF-1 act, HSF1 inhib, MITF act, esBAF inh)
O=C(NNC(=O)c1ccccc1OCc1ccccc1)c1ccccc1O	none
CCC(=O)N(C)C[C@H]1Oc2cc(-c3ccc(OC)cc3)ccc2S(=O)(=O)N([C@@H](C)CO)C[C@@H]1C	none (no result: HSF-1 act, HSF1 inhib, MITF act, Wnt bcat act)
COc1ccc(Cc2nc(C(=O)Nc3ccccc3)cs2)cc1	HSF-1 act 59 (no result: Wnt bcat act, esBAF inh)
C[C@@H]1CCCCO[C@@H](CN(C)C(=O)Nc2ccccc2)[C@H](C)CN([C@H](C)CO)C(=O)c2cc(NC(=O)Nc3cccc4ccccc34)ccc2O1	none (no result: HSF-1 act, HSF1 inhib, MITF act, Wnt bcat act)
COc1cccc(C(=O)Nc2ccc(C)cc2)c1	none
CC(C)CC#Cc1ccc2c(c1)O[C@@H](CN(C)C(=O)C1CCOCC1)[C@H](C)CN([C@@H](C)CO)S2(=O)=O	none (no result: HSF-1 act, HSF1 inhib, MITF act, Wnt bcat act)
O=C(Nc1ccc2nc(-c3ccco3)[nH]c2c1)c1ccco1	Wnt bcat act 37 (no result: MITF act)
O=C(C[C@H]1C=C[C@@H](NC(=O)C2CCOCC2)[C@@H](CO)O1)Nc1ccc(-c2ccccc2)cc1	none (no result: HSF-1 act, HSF1 inhib, MITF act, Wnt bcat act)
Cc1ccc(SCc2cc(=O)[nH]c(Nc3nc(C)c4cccc(C)c4n3)n2)cc1	none (no result: Wnt bcat act)
O=C(/C=C/c1ccc([N+](=O)[O-])s1)N1CCCC1	none (no result: esBAF inh)
O=C(NNC(=O)c1ccccc1OCc1ccccc1)c1ccccc1F	esBAF inh 60.5
COc1ccccc1-c1cc(C(F)(F)F)nc(S(=O)(=O)CCCC(=O)NC(C)C)n1	HSF-1 act 172 (no result: Wnt bcat act, esBAF inh)
COc1cc(/C=C/C(=O)c2ccc3c(c2)OCCO3)cc(Br)c1OCC(=O)N(C)C	HSF-1 act 243
CC(=O)N(C)c1ccc(NC(=O)c2ccco2)cc1	Wnt bcat act 35
Cc1ccc2nc(-c3ccc(NC(=O)CSCC(=O)O)cc3)sc2c1	MITF act 103, Wnt bcat act 72
Cc1cccc(S(=O)(=O)N[C@@H]2CC[C@@H](CCNC(=O)Nc3cc(F)ccc3F)O[C@H]2CO)c1	none (no result: HSF-1 act, HSF1 inhib, MITF act, Wnt bcat act)
CCOc1ccc(C(=O)Nc2cc(C)on2)cc1	none
Cc1ccc2cc3c(N)c(C(=O)N4CCOCC4)sc3nc2c1	HSF-1 act 67, Wnt bcat act 59 (no result: esBAF inh)
NC1=NC(=O)/C(=C/C=C/c2cccs2)S1	Wnt bcat act 36 (no result: esBAF inh)
CCC(=O)N1CCN(c2ccc(NC(=O)c3ccc4ccccc4c3)cc2)CC1	HSF-1 act 66
O=C1c2ccccc2C(=O)N1CCC(=O)N1CCCc2ccccc21	HSF-1 act 58 (no result: Wnt bcat act)
COC(=O)c1ccc(COC(=O)CNC(=O)CNC(=O)c2ccc(OC)cc2)cc1	none (no result: MITF act, esBAF inh)
Cc1ccc(S(=O)(=O)N2CCN(C(=O)c3c(-c4ccccc4)noc3C)CC2)c(C)c1	HSF1 inhib -76
O=C(CSC1=N/C(=C/c2ccco2)C(=O)N1c1ccc(OC(F)F)cc1)NC1CCS(=O)(=O)C1 (stereo unspecified)	HSF-1 act 64 (no result: esBAF inh)
Cc1ccc(NC(=O)C[C@H]2CC[C@H]3[C@@H](COc4ccc(NC(=O)C5CCC5)cc4C(=O)N3C)O2)cc1	none (no result: HSF-1 act, HSF1 inhib, MITF act, Wnt bcat act)
Fc1ccccc1Cn1nnc(-c2ccc3c(c2)OCO3)n1	HSF-1 act 83.4, Wnt bcat act 70.8
NC1=NC(=O)/C(=C/c2cn(Cc3ccccc3)c3ccccc23)S1	HSF-1 act 60
Cc1ccc(C(=O)C(C(=O)/C=C/c2ccccc2)=C2SCCCS2)cc1	HSF-1 act 136 (no result: Wnt bcat act)
Cc1cccc(NC(=O)c2ccc([N+](=O)[O-])o2)c1C	none
CC(C)(C)c1cc(-c2n[nH]c(=S)n2-c2ccccc2F)n[nH]1	Wnt bcat act 34 (no result: MITF act)
C[C@@H]1CCCCO[C@@H](CN(C)C(=O)Nc2ccccc2)[C@@H](C)CN([C@@H](C)CO)C(=O)c2cc(NC(=O)C3CCCCC3)ccc2O1	none (no result: HSF-1 act, HSF1 inhib, MITF act, Wnt bcat act)
CC[C@H](C)/C=C(C)/C=C/C(=O)Cc1cc(O)c(C)c(O)c1C=O	HSF-1 act 78
COc1cccc(C(=O)NC(=S)Nc2ccc(N(C)C)cc2)c1	MITF act inconclusive, esBAF inh 61
CCc1ccc(-c2nc(CSCC(=O)NC3CC3)c(C)o2)cc1	HSF1 inhib -71
CN1CCN(C(=O)C[C@@H]2C[C@H]3c4cc(NC(=O)Nc5ccc(C(F)(F)F)cc5)ccc4O[C@H]3[C@@H](CO)O2)CC1	none (no result: HSF-1 act, HSF1 inhib, MITF act, Wnt bcat act)
